Assay results: PubChem BioAssay (NCI)
This is part of a sample that, as a whole, favours compounds with a hit. Of some 83,000 tested, about 20% had one in any assay.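 Treatment: one concentration, 48 hours, 96-well format. Scoring: percent growth, with anything below 10 considered active.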 A number with no mark means an inactive call. Active and inactive are the calls of the source.

Experiments:
Assay in all cases: NCI-60 one-dose screen, 48 h (100 = growth as untreated, 0 = no growth, -100 = all killed)
NCI-H226 lung = settings: 10 µM
NCI-H322M lung = settings: 10 µM unless noted
HOP-62 NSCLC = settings: 10 µM unless noted
NCI-H460 lung = settings: 10 µM unless noted
HOP-92 NSCLC = settings: 10 µM unless noted
NCI-H522 lung = settings: 10 µM
A549/ATCC NSCLC = settings: 10 µM unless noted
786-0 renal = settings: 10 µM unless noted
COLO 205 colon = settings: 10 µM unless noted
NCI-H23 lung = settings: 10 µM unless noted

Structure (SMILES)	growth (NCI-H226 lung) [%]	growth (NCI-H322M lung)	growth (HOP-62 NSCLC)	growth (NCI-H460 lung)	growth (HOP-92 NSCLC)	growth (NCI-H522 lung)	growth (A549/ATCC NSCLC)	growth (786-0 renal)	growth (COLO 205 colon)	growth (NCI-H23 lung)
O=C(COc1cccc(/C=C2\COc3ccccc3C2=O)c1)c1ccccc1	68.7	95.3%	98%	104%	91.5%	-41.9% (active)	89.2%	88.8%	102%	
O=C(Nc1nc2ccccc2[nH]1)C(=O)Nc1nc2ccccc2[nH]1		91.8%				101%	97.5%	108%	103%	89.6%
O=C1C(N2CCOCC2)=Cc2cccc3cccc1c23		111%		93.2%		89.4%	88.5%	103%	93.7%	100%
COc1ccc(/C=C(\C#N)c2cc3ccccc3n2C)cc1		48.3%		6.08% (active)	76.5%		27.2%	32.9%	-17.8% (active)	39.4%
CCOC(=O)c1cn2c3c(cc(F)cc3c1=O)C(CC)c1ccccc1C2 (stereo not drawn)		87.1%		101%	95.6%	78.7%	87.2%	93.2%	105%	103%
Cc1nn2c(-c3nc4ccc(Cl)cc4[nH]3)c(-c3ccc(F)cc3)nc2s1			115%	97.5%	91%	99.9%	80.1%	93.8%	108%	98.2%
COc1cc(C(=O)/C=C/c2c(-c3cccs3)nc3sccn23)cc(OC)c1OC	26.2	8.06% (active)	0.498% (active)	-27.9% (active)	-5.38% (active)	-13% (active)	-3.26% (active)	-13.9% (active)	-49.7% (active)	
C=C[C@H]1C[C@@H]2C[C@@H]3[C@H]4C/C=C\C(=O)NCCCC5NC(=O)C(=C(O)/C=C/[C@@H]4CC(=O)[C@H]3[C@@H]2[C@H]1C)C5=O (stereo partly drawn)			-82.3% (active)		-85.7% (active)		-91% (active)		-82.9% (active)	-8.31% (active)
O=C1CC(c2ccsc2)c2snc(-c3ccc(Cl)cc3)c2N1 (stereo not drawn)		55.7%		10.6%	51.1%		35.1%	39.6%	-42.8% (active)	35.9%
O=[N+]([O-])c1ccc(O)c2ncccc12	81.1	31.6%	50.9%	23.2%	67.4%	51.6%	46.6%	66.5%	80.5%	
COc1cc(-c2nc3ccccc3o2)cc(CN2CCN(c3ccccc3)CC2)c1O			47.1%	51%	81.8%	58.4%	30.2%	90.2%	117%	37.8%
O=[N+]([O-])c1ccc2nc(N/N=C/c3ccc(O)cc3)sc2c1		58.8%		48.5%	58.9%		30.7%	50.9%	89.9%	73.3%
COc1ccc(/C=C2\Oc3cc(C)c(Cl)cc3C2=O)cc1OC		107%		103%	101%		98.3%	95.7%		103%
CCOC(=O)n1cc(C2=C(c3cn(C)c4ccccc34)COC2=O)c2ccccc21		47.4%		3.7% (active)	37.9%		22.6%	27.5%	-31.2% (active)	30%
Oc1ccccc1/C=N/Nc1nc2ccccc2s1		63.1%		15.7%	44.5%		45%	73.4%	38%	59.4%
COc1cc(/C=C2\C(=O)Nc3ccccc32)cc(OC)c1O		96%		40.1%		8.78% (active)	67.9%	83.2%	112%	66.4%
Nc1cc(Br)c(-c2nnc(CCC(=O)c3nc4ccccc4[nH]3)o2)c(Br)c1			82.2%	102%	26.3%		90.7%	85.8%	70.6%	70.8%

Structure (SMILES)	growth (NCI-H226 lung) [%]	growth (NCI-H322M lung)	growth (HOP-62 NSCLC)	growth (NCI-H460 lung)	growth (HOP-92 NSCLC)	growth (NCI-H522 lung)	growth (A549/ATCC NSCLC)	growth (786-0 renal)	growth (COLO 205 colon)	growth (NCI-H23 lung)
COc1cc(CNCCN2C(=O)c3ccc4c5c(ccc(c35)C2=O)C(=O)N(CCNCc2cc(OC)c(OC)c(OC)c2)C4=O)cc(OC)c1OC		-68.3% (active)		-81.7% (active)		-60.3% (active)	-76.5% (active)	-93.6% (active)	-72% (active)	-89.3% (active)
O=C(CCc1nnc2sc(-c3ccccc3)nn12)c1nc2ccccc2[nH]1			100%	99.8%	49.1%	91.2%	99.3%	103%	114%	79.7%
CCCCCCCC/C=C\CCCCCCCCOc1cccc(CC(=O)NCC[N+]2(C)CCCCC2)c1		92.3%			86.9%	63%	82.3%	90.4%		71.9%
COc1ccc2nc(-n3nc(C)cc3C)c(-n3nc(C)cc3C)nc2c1			105%	108%	115%	100%	115%	105%	113%	97.1%
CNc1ccc(Br)cc1-c1n[nH]c(=O)[nH]c1=O		115%		101%			112%	95%	131%	90.8%
Brc1ccccc1Nc1ccc2nnc(-c3ccncc3)n2n1		95.6%				-71.2% (active)	101%	101%	103%	92.3%
Clc1ccc(C2=Nc3cccc4cccc(c34)N2)cc1Cl		103%		100%	92.9%	62%	99.6%	111%	100%	76.9%
c1ccc2c(c1)oc1cc3c(cc12)nnc1cccn13	98.5	90.9%	116%	112%	120%	96.7%	97.1%	121%		
CN1CCN(C(=O)OCCOCCOC(=O)N2CCN(C)CC2)CC1		105%		107%			104%	94.5%	102%	97.6%
CCCCc1ccc(NC(=O)C(F)(F)F)cc1				108%	104%	82%	102%	91.8%	107%	106%
CCOc1ccc(-c2cnnn2-c2nonc2-n2cccc2)cc1			31.6%	10.2%	25.4%		17.2%	37.3%	-75.2% (active)	17.3%
COc1ccc(NC(=O)c2ccc3c(c2)nc(-c2ccc(Cl)cc2)n3-c2cc(C(C)(C)C)[nH]n2)cc1	91.5	85.5%	106%	101%	59.3%	73.7%	79.7%	87.6%		
Cn1c(=O)c2c(-c3ccccc3F)n(-c3ccc4c(c3)OCO4)cc2n(C)c1=O			102%	99.4%		91.5%	99.8%	102%	106%	95.2%
COc1ccc(-c2nc3sc(C)cn3c2/C=C/C(=O)c2cc(OC)c(OC)c(OC)c2)cc1	76.9	76.1%	90.1%	50.5%	46.2%	37.8%	57.1%	48.2%	67.9%	
COc1ccc(/C=C/C(=O)N2CCC(O)CC2)cc1OC1CCCC1		108%		104%	95.7%	87.1%	91.4%	104%		103%
O=c1onc(-c2ccccc2)c2ccccc12			117%	109%	95.4%	101%	109%	105%	119%	104%
FC(F)(F)Oc1ccc2c(c1)C[C@H]1C[C@@H](c3ccoc3)N2O1		117%		114%	82.8%	99.6%	92.1%	105%	110%	96.5%
